# Assay outcomes as filed in PubChem BioAssay.
# ALR inh = blocks human ALR sulfhydryl oxidase activity | 290,000 tested, 3.8% active | purified ALR, DTT oxidation, H2O2 HRP-luminol luminescence | P55789 | inhibition, % (test concentration not listed);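 active means mean replicate inhibition above about 79%, with every replicate also reaching it, limit read from the data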
# NRP1-CendR mod = alters CendR peptide binding to human NRP-1 | O14786 | FAM-RPARPAR peptide binding to NRP-1, fluorescence polarization | inhibition, % at 25 µM | 360,000 tested, 0.85% active | AID 602438;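 active means inhibition or corrected inhibition above about 18%, plus a signal ratio from 0.5 to 1.5, limit read from the data, passing the limit was not always enough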
# Target sequence (O14786 whole entry, looked up): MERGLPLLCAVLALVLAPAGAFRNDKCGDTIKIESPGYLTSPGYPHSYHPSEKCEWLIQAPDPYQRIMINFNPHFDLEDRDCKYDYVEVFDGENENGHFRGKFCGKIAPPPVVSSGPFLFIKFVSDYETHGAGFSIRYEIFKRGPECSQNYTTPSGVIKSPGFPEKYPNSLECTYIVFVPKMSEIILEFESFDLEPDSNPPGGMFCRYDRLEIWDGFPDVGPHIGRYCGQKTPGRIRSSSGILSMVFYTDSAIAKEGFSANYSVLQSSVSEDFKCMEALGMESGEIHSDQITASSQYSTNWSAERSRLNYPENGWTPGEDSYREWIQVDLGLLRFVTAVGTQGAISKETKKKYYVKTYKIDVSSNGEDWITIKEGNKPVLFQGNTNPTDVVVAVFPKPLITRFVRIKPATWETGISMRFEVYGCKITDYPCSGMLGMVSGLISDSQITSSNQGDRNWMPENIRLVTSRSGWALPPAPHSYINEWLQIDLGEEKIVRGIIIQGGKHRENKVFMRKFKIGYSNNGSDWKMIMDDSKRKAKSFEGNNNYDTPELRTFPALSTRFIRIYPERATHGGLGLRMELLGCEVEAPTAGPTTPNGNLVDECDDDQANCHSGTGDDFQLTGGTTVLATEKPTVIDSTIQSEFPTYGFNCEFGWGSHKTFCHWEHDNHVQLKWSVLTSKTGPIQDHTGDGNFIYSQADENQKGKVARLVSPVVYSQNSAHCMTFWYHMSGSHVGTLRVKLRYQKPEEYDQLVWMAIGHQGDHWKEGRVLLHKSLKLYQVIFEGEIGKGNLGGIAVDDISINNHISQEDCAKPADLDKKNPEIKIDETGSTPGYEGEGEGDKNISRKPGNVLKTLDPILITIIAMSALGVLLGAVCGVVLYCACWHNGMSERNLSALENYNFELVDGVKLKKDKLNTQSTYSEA
# PglD inh = PglD (C. jejuni) enzyme inhibition. inhibition, % at 12.5 µM. 360,000 tested, 0.098% active. purified PglD enzyme, DTNB colorimetric CoA detection; in the data active means inhibition above about 16%, passing the limit was not always enough
# ERp5 inh = inhibitors of human ERp5. Q15084. ERp5 insulin aggregation, absorbance 650 nm, 90 min. inhibition, % at 9.99 µM. 350,000 tested, 0.05% active;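 active means mean replicate inhibition above about 25%, with every replicate also reaching it, limit read from the data, passing the limit was not always enough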
# PDI inh = inhibitors of human protein disulfide isomerase; P07237; PDI insulin aggregation turbidity, A650, 90 min; inhibition, % at 10 µM; 350,000 tested, 0.052% active;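 active means mean inhibition across replicates of 30% or more, whatever share of single replicates reach that level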
# ARNT-TACC3 inh = ARNT/TACC3 interaction disruption. Q9Y6A5. AlphaScreen His-ARNT PAS-B/GST-TACC3 binding, luminescence; TACC3 fragment carries E629A point mutation. inhibition, % at 9.99 µM. 390,000 tested, 0.66% active. AID 623870;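 active means mean inhibition of replicates at least 50% and at least half of replicates each reaching 50%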;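 further: 0% = complete ARNT plus TACC3 wells and 100% = ARNT alone without TACC3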
# Starred values were filed as active, the others as inactive; x = no result given. Only a selection was taken, and hits are over-represented in it overall.
SMILES,ALR inh,NRP1-CendR mod,PglD inh,ERp5 inh,PDI inh,ARNT-TACC3 inh
C=CCn1c(SCC(=O)c2ccc(O)c(O)c2)nnc1-c1cccnc1,99*,-31,x,3,1,3
CC(=O)Nc1ccc2c(c1)ncn2-c1ccccc1,-33,-5,0,-3,1,7
CCCC#Cc1ccc([C@@H]2[C@@H](CO)N3C(=O)CN(C(=O)Nc4ccc(F)cc4)C[C@H]23)cc1,x,x,x,2,x,x
Cc1ccc(C2(C)NC(=O)N(CC(=O)Nc3ccc(S(=O)(=O)Nc4nccs4)cc3)C2=O)cc1 (stereo unspecified),96*,-16,-5,-9,1,17
O=C(c1ccccc1N1CCOCC1)N1CCCC(Nc2ccc(F)cc2)C1 (stereo unspecified),98*,-7,6,3,1,1
O=C(N[C@@H]1CC[C@@H](CCn2cc(-c3ccccc3)nn2)O[C@H]1CO)c1cnccn1,x,x,-3,1,x,7
C/C=C/c1ccc2c(c1)O[C@@H](CN(C)C(=O)c1ccncc1)[C@@H](C)CN([C@@H](C)CO)S2(=O)=O,x,x,2,7,x,-5
CC(=O)C1=C(C)OC(N)=C(C#N)C1c1ccncc1 (stereo unspecified),-6,15,1,x,1,12
COc1ccc(/C=C2\SC(=O)N(CCNC(=O)Cc3coc4cc(OC)ccc34)C2=O)cc1,-3,-12,-4,-4,-3,6
N#C/C(=C\c1ccc(O)c(O)c1)C(=O)N1CCc2ccccc21,99*,-93,-6,-1,5,10
CC(/C=N/n1c(-c2n[nH]c3c2CCC3)n[nH]c1=S)=C\c1ccco1,94*,-10,-2,3,-7,9
CCc1c(C)sc(NC(=O)c2cc(C3CC3)on2)c1C#N,94*,-4,-2,-3,x,-3
Cc1oc(-c2ccc(F)cc2)cc1-c1nn2c(-c3ccco3)nnc2s1,x,x,x,2,x,x
O=C(NNC(=S)NC(=O)c1ccccc1[N+](=O)[O-])c1ccccc1,12,-3,-6,x,-10,8
COc1ccc(S(=O)(=O)N(C)C[C@H]2OCCCC[C@H](C)Oc3ccc(NC(=O)Nc4ccc(C(F)(F)F)cc4)cc3C(=O)N([C@@H](C)CO)C[C@H]2C)cc1,x,x,6,10,x,-26
COc1ccc(NC(=O)N2C[C@@H](O)COC[C@H]3O[C@@H](CC(=O)N4CCCCC4)CC[C@@H]32)cc1,x,x,-4,2,x,5
O=C1CSC(=S)N1/N=C/c1cccnc1,x,3,-3,2,1,39*
CN(Cc1ncc[nH]1)C(=O)CC1C(=O)NCCN1Cc1c(F)cccc1Cl (stereo unspecified),-4,23*,-5,-2,14,5
O=C(C[C@@H]1C[C@@H]2c3cc(NC(=O)CC4CC4)ccc3O[C@@H]2[C@@H](CO)O1)NCc1cccc(F)c1,x,x,1,x,x,-3
O=C(C[C@H]1C=C[C@@H](NC(=O)C2CCC2)[C@H](CO)O1)NC1CCC1,x,x,2,-4,x,-14
Cc1ccc(C(=O)NN2CCOCC2)cc1[N+](=O)[O-],1,-1,-1,1,-7,-5
Cc1cccc(N2CCN(C(=O)c3ccc4c(c3)NC(=O)C(CSCc3ccc(F)cc3)N4)CC2C)c1 (stereo unspecified),97*,x,x,x,x,x
CN1C(=O)c2cc(NC(=O)C3CCC3)ccc2OC[C@@H]2O[C@@H](CC(=O)NCc3ccccc3F)CC[C@H]21,x,x,x,-1,x,x
O=C(/C=C/c1ccccc1[N+](=O)[O-])c1ccc(F)cc1,98*,17,-2,1,-6,-22
CC(=O)N(C)C[C@H]1Oc2ncc(-c3ccc(C#N)cc3)cc2C(=O)N([C@H](C)CO)C[C@@H]1C,x,x,-1,-2,x,-6
SMILES,ALR inh,NRP1-CendR mod,PglD inh,ERp5 inh,PDI inh,ARNT-TACC3 inh
CC(=O)Oc1ccc(C2OC(=O)c3ccccc3N2C(C)=O)cc1 (stereo unspecified),3,0,6,x,32*,-15
Cc1nc(C)c(N)c(=O)[nH]1,3,24*,-4,-2,-4,0
CCOc1cc(C2C(C#N)=C(N)Oc3n[nH]c(-c4ccncc4)c32)cc([N+](=O)[O-])c1O (stereo unspecified),6,32*,x,-3,6,-4
CCCC(=O)NC(c1ccc(C(C)C)cc1)c1ccc2cccnc2c1O (stereo unspecified),-19,13,-3,3,-5,-2
CCn1c(SCC(=O)Nc2nc(-c3ccc(C)cc3)cs2)nnc1-c1ccccc1,4,2,-1,x,4,-11
O=C(CSCC(=O)N1CCCc2ccccc21)Nc1nc(-c2ccccc2)cs1,100*,-15,3,-9,x,-10
C[C@H](O)C#Cc1cnc2c(c1)C(=O)N([C@@H](C)CO)C[C@@H](C)[C@H](CN(C)C(=O)Cc1ccccn1)O2,x,x,0,4,x,-2
O=C1C=CC(=O)c2c(O)c(CO)c(CO)c(O)c21,x,59*,x,-6,2,12*
O=S(=O)(Nc1nc(-c2ccccc2)cs1)c1cc(Cl)ccc1Cl,90*,-55,-7,8,4,-4
COc1ccc2nc(C)cc(Nc3ccc(N4CCOCC4)cc3)c2c1,16,-15,0,x,4,2
Cc1ccc2nc(SCc3nnc(-c4ccccc4Br)o3)[nH]c2c1,67,33*,3,x,0,-1
CCN(CCCNC(=O)CN1C(=O)COc2ccccc21)c1ccccc1,99*,8,4,x,-2,-1
S=c1[nH]nc(-c2cccnc2)n1/N=C/C=C/c1ccco1,14,-23,x,0,10,13
COCCNC(=O)C[C@H]1C[C@H]2c3cc(NC(=O)c4cccnc4)ccc3O[C@H]2[C@H](CO)O1,x,x,2,13,x,1
CCc1ccc(NC(=O)CSc2nc(=O)n(CCN(C)C)c3c2CCCC3)cc1,99*,-11,x,6,-2,x
C/C(=N\NC(=O)c1ccc(Cl)cc1)c1ccccn1,1,1,0,2,9,82*
NC(=O)C1CCN(c2nc(-c3ccc4occc(=O)c4c3)cs2)CC1,99*,25*,-4,x,5,-1
COc1ccccc1NC(=S)NNC(=O)c1nn(C)cc1Cl,34,2,5,x,6,57*
O=C(NCCCN1CCOCC1)c1ccc2c(c1)N(Cc1ccc(F)cc1)CCS2,99*,4,-7,1,-5,3
Cc1cc(=O)[nH]c(N/N=C/c2ccccn2)n1,55,1,x,x,-2,19
C[C@H]1CN([C@@H](C)CO)S(=O)(=O)c2ccc(-c3ccc(C#N)cc3)cc2O[C@H]1CN(C)C,x,x,0,-3,x,1
CC(C)N=c1scc(-c2ccco2)n1/N=C/c1ccc(O)c(O)c1,99*,-13,-5,x,5,27
Cc1ccc(NC2CCCN(C(=O)C3CCCCC3)C2)cc1C (stereo unspecified),99*,-6,2,-1,8,-20
COc1ccc(C(=O)NNC(=O)c2ccccn2)cc1,29,12,x,-5,5,22
